Assay outcomes as filed in PubChem.
Compounds with a hit are over-represented: about 2.7% of the library has one in this group of screens.
KLK7 zymogen act – activates the human kallikrein-7 zymogen | activation, % at 7 µM | P49862 | purified proKLK7, EDANS-DABCYL substrate fluorescence; 100% is mature enzyme control, 0% vehicle | hit rate 0.9% among 370,000;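 active = activation above the mean of all tested compounds plus 3 SD, computed per campaign excluding outliers beyond control limits, cut at about 13% in these data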
Target sequence (P49862 whole entry, looked up): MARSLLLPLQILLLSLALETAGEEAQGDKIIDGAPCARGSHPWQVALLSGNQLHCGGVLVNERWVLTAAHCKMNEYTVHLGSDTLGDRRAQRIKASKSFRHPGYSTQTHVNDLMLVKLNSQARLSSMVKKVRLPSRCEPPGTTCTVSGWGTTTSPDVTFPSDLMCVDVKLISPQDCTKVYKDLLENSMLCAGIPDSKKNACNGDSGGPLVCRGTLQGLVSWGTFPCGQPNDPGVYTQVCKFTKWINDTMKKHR
PfG6PD inh – PfG6PD (Plasmodium falciparum) enzyme inhibition; PfGluPho enzyme, NADPH resazurin-diaphorase fluorescence; inhibition, % at 20 µM; hit rate 0.78% among 350,000;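 active = inhibition reaching at least a set limit at 20 µM in the primary screen, cut at about 59% in these data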;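 also: 0% = DMSO wells with substrate and 100% = DMSO wells lacking glucose-6-phosphate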
FAS-TE inh – blocks the thioesterase domain of human fatty acid synthase; P49327; recombinant FAS-TE, OMFH fluorogenic substrate, fluorescence endpoint; inhibition, % at 15 µM; hit rate 0.67% among 360,000; AID 602261;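 active = compounds whose normalised, plate-corrected inhibition of enzyme fluorescence in the single-dose primary screen is 50% or more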;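 also: 0% = DMSO with enzyme and 100% = substrate without enzyme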
Neddylation inh – inhibitors of human cullin neddylation | P61081+Q13564 | hit rate 0.58% among 360,000 | calls only at 25 µM | TR-FRET cullin neddylation, biochemical | AID 651699; in the data active = inhibition above about 36%
FAS-TE conf – confirmation of human fatty acid synthase thioesterase inhibitors. shares compounds with FAS-TE inh. recombinant FAS-TE, OMFH fluorogenic substrate, fluorescence. inhibition, % at 15 µM. hit rate 45% among 2,300. AID 624325;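 active = compounds inhibiting the enzyme by at least 50% at 15 µM in any one of the replicates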;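 also: 0% = enzyme with DMSO only and 100% = wells lacking enzyme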
Numbers without * were called inactive.

Screening COc1ccc2cc(/C=N/NC(=O)c3ccc(CN(c4cccc(Cl)c4Cl)S(C)(=O)=O)cc3)c(Cl)nc2c1 returned KLK7 zymogen act 1, PfG6PD inh 3, FAS-TE inh 69*, Neddylation inh inactive and FAS-TE conf 20.
For O=C(c1ccc(F)cc1Cl)N1CCC(Oc2cccnc2)CC1 the results were KLK7 zymogen act 0.
`CCOCCCn1c(=N)c(C(=O)NCc2ccc3c(c2)OCO3)cc2c(=O)n3ccccc3nc21` gave KLK7 zymogen act 0.
Screening COc1cc(NS(=O)(=O)c2ccc(C)cc2C)cc(OC)c1OC returned KLK7 zymogen act -1, PfG6PD inh 18, FAS-TE inh -2 and Neddylation inh inactive.
For CCn1c(=N)c(S(=O)(=O)c2ccccc2)cc2c(=O)n3ccccc3nc21 the results were KLK7 zymogen act 3, PfG6PD inh -28, FAS-TE inh 55* and FAS-TE conf 35.
For O=[N+]([O-])c1ccc(S(=O)(=O)N/N=C/c2ccc3c(c2)OCO3)cc1 the results were KLK7 zymogen act 0, PfG6PD inh -11, FAS-TE inh 72*, Neddylation inh inactive and FAS-TE conf 74*.
For NC1=NC(=O)/C(=C/c2ccccc2OS(=O)(=O)c2ccccc2)S1 the results were KLK7 zymogen act 0, PfG6PD inh 9, FAS-TE inh -8 and Neddylation inh inactive.
`COc1cc(/C=C2/SC(=S)N(c3ccccc3)C2=O)ccc1Oc1nc(N2CCOCC2)nc(N2CCOCC2)n1` gave KLK7 zymogen act 0, PfG6PD inh 6, FAS-TE inh 63*, Neddylation inh inactive and FAS-TE conf -3.
CC(=O)c1cccc(-c2ccnc3c2CC(C(=O)Nc2cccc(OC(F)(F)F)c2)O3)c1 (stereo not given) was read as KLK7 zymogen act 0, FAS-TE inh 54*, Neddylation inh inactive and FAS-TE conf 57*.
For O=C(C1CCN(c2ncnc3c2sc2cccc(F)c23)CC1)N1CCN(C(=O)C2CCCO2)CC1 (stereo not given) the results were KLK7 zymogen act -2.
`CCC(=O)N1CCc2cc(Br)c(S(=O)(=O)N3CCCC(C(=O)NC(C)(C)C)C3)cc21` (stereo not given) gave KLK7 zymogen act 0.
`CCOc1ccc(CCNC(=O)c2cc3sccc3n2CC)cc1OC` gave KLK7 zymogen act 0.
`CN(C(=O)c1cccc(NC(=O)Cc2ccc(NC(=O)C3CCN(S(=O)(=O)c4cccc([N+](=O)[O-])c4)CC3)cc2)c1)C1CCCCC1` gave KLK7 zymogen act -1, PfG6PD inh 3, FAS-TE inh 52*, Neddylation inh inactive and FAS-TE conf 25.
For CN(C)c1ccc(P(=O)(Nc2cccc(C(F)(F)F)c2)N2CCOCC2)c(NC(=O)c2cccs2)c1 (stereo not given) the results were KLK7 zymogen act 0, PfG6PD inh 23, FAS-TE inh 53*, Neddylation inh inactive and FAS-TE conf 23.
Screening O=C1CN(C(=O)c2cc([N+](=O)[O-])ccc2Cl)C(c2ccccc2)c2cc(F)ccc2N1 (stereo not given) returned KLK7 zymogen act 0, PfG6PD inh -16, FAS-TE inh 86*, Neddylation inh inactive and FAS-TE conf 88*.
Screening O=C(NNc1c(Cl)cc(Cl)cc1Cl)c1cccc([N+](=O)[O-])c1 returned KLK7 zymogen act 0, PfG6PD inh 1, FAS-TE inh 55*, Neddylation inh inactive and FAS-TE conf 58*.
Screening CCCCOCC1CN(CCCC)S(=O)(=O)c2c(Oc3ccc(C(C)C)cc3)cccc2O1 (stereo not given) returned KLK7 zymogen act 0.
For NC(=O)c1ccc(C(F)(F)F)n(Cc2c(Cl)cccc2Cl)c1=O the results were KLK7 zymogen act 0, PfG6PD inh 15, FAS-TE inh 50*, Neddylation inh inactive and FAS-TE conf 41.
O=C(CSc1ncnc2c1cnn2-c1ccccc1)NC1CCCC1 was read as KLK7 zymogen act -1, PfG6PD inh -3, FAS-TE inh 61*, Neddylation inh inactive and FAS-TE conf 55*.
CC(=O)OCCCNc1cc(Sc2ccc(Cl)cc2)c2nonc2c1[N+](=O)[O-] was read as KLK7 zymogen act 0, PfG6PD inh 14, FAS-TE inh 62*, Neddylation inh inactive and FAS-TE conf 25.
For COC(=O)[C@H](C(C)C)N(CCCc1cn(CC2CCCCC2)nn1)S(=O)(=O)c1ccccc1Br the results were KLK7 zymogen act 1.
For O=C(NNc1ccc([N+](=O)[O-])cc1)C12CC3CC(CC(C3)C1)C2 the results were KLK7 zymogen act 0, PfG6PD inh 11, FAS-TE inh 52*, Neddylation inh inactive and FAS-TE conf 45.
For N#Cc1c(-c2cccs2)nc(SCc2ccc(Cl)cc2)[nH]c1=O the results were KLK7 zymogen act 0, PfG6PD inh -23, FAS-TE inh 66*, Neddylation inh inactive and FAS-TE conf 79*.
For CN(CC(=O)Nc1ccccc1Cl)C(=O)COC(=O)c1ccc(C(F)(F)F)cc1 the results were KLK7 zymogen act 0, PfG6PD inh -1, FAS-TE inh 3 and Neddylation inh inactive.
Screening COc1cc2c(cc1OC)CN(Cc1ccccc1)CC2 returned KLK7 zymogen act 4, PfG6PD inh -5, FAS-TE inh -4 and Neddylation inh inactive.
For CC(C)(C)OC(=O)NCc1ccc(CNC(=O)c2[nH]cnc2C(=O)NCC(=O)OCc2ccccc2)cc1 the results were KLK7 zymogen act 0, PfG6PD inh 25, FAS-TE inh 66*, Neddylation inh inactive and FAS-TE conf 76*.
`O=C(Nc1ccc(OC(F)(F)F)cc1)c1cc(S(=O)(=O)N2CCCCC2)ccc1N1CCOCC1` gave KLK7 zymogen act 1, PfG6PD inh 19, FAS-TE inh 12 and Neddylation inh inactive.
CCCN1CCS(=O)(=O)N(Cc2cn(Cc3ccc(Cl)cc3)nn2)C(C(=O)OC)C1 (stereo not given) was read as KLK7 zymogen act -1.
CCOc1ccccc1NC(=O)c1nc(S(=O)(=O)Cc2cccc(C)c2)ncc1Cl was read as KLK7 zymogen act 0, PfG6PD inh -5, FAS-TE inh 58*, Neddylation inh inactive and FAS-TE conf 48*.
`CC(NC(=O)COC(=O)c1cc([N+](=O)[O-])ccc1N1CCOCC1)c1ccccc1` (stereo not given) gave KLK7 zymogen act 0, PfG6PD inh 14, FAS-TE inh 73*, Neddylation inh inactive and FAS-TE conf 85*.
For O=S1(=O)c2ccc(Br)cc2OC[C@@H](c2ccccc2)N1Cc1cn(Cc2ccccc2)nn1 the results were KLK7 zymogen act 0.
For C=CCN1C(=O)[C@@H](CC(=O)NCCCN2CCCC2=O)[C@]2(C(=O)OCC)CCCCC/C=C/12 the results were KLK7 zymogen act 1.
Screening O=C(/C=C/c1cccs1)N1CCC2(CC1)Oc1ccc(Cl)cc1C(=O)C21CC(c2ccc(Cl)cc2)=NO1 (stereo not given) returned KLK7 zymogen act 0, PfG6PD inh 1, FAS-TE inh 50*, Neddylation inh inactive and FAS-TE conf 12.
